# According to PubChem BioAssay (NCATS):
# Results filed as inconclusive are left out. Active and inactive are the calls of the source. The call rests on the fitted dose curve; in most records, active means well fitted inhibition curve with a large enough effect; inconclusive means small, poorly fitted or top-dose-only effect; inactive means flat fitted curve, though single readings scatter.
# Columns and labels:
# CRL-7250 = normal cell line; assay: Cytotoxic Profiling of Annotated Libraries Using Quantitative High-Throughput Screening (AID 1296008); conditions: Five cell lines viability, CellTiter-Glo ATP luminescence, 48-72 h; max response: active compounds read low; further: nearly all actives have a fitted effect of over 60% in size
# Summary of the method: (§1)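 Cells exposed to compounds for 48 or 72 hr at 37 degrees Celsius. Viability read as ATP-coupled luminescence with CellTiter-Glo after 10 min at room temperature.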
# HEK293 = assay: as above; conditions: Five cell lines viability, CellTiter-Glo ATP luminescence, 48-72 h; max response: active compounds read low
# Summary of the method: as §1
# On the % scale 0 is the no-effect control and ±100 the full control effect; potency means the concentration at half of the fitted maximal effect.
smiles,measurement,setting,value
CC(=O)NCC(=O)N1C2CCC1c1cc(Nc3ncc(C(F)(F)F)c(NC4CCC4)n3)ccc12 (stereo not given),Potency,CRL-7250,1640 nM (active)
same,Potency,HEK293,2590 nM (active)
COC(=O)C1=CO[C@@H](O[C@@H]2O[C@H](CO[C@@H]3O[C@H](COC(=O)/C=C/c4cc(OC)c(O)c(OC)c4)[C@@H](O)[C@H](O)[C@H]3O)[C@@H](O)[C@H](O)[C@H]2O)[C@@H]2C(CO)=CC[C@H]12,max response,CRL-7250,-3.63% (inactive)
same,max response,HEK293,0.174% (inactive)
O=C1CC2(CCCC2)[C@H](O)C(=O)N1CCCCN1CCN(c2ncccn2)CC1,max response,CRL-7250,2.44% (inactive)
same,max response,HEK293,-2.49% (inactive)
Nc1nc2c(c(=O)[nH]1)C[C@@H](CCc1ccc(C(=O)N[C@@H](CCC(=O)O)C(=O)O)cc1)CN2,Potency,CRL-7250,116 nM (active)
same,Potency,HEK293,206 nM (active)
CCCCNc1ncc2c(-c3ccc(CN4CCN(C)CC4)cc3)cn(C3CCC(O)CC3)c2n1 (stereo not given),Potency,CRL-7250,5170 nM (active)
same,Potency,HEK293,7310 nM (active)
COC(C(=O)N1Cc2[nH]nc(NC(=O)c3ccc(N4CCN(C)CC4)cc3)c2C1)c1ccccc1 (stereo not given),Potency,CRL-7250,1840 nM (active)
same,Potency,HEK293,1640 nM (active)
CC(O)CCC1C(CO[C@@H]2O[C@H](CO)[C@@H](O)[C@H](O)[C@H]2O)CC(O)CC1(C)C (stereo not given in full),outcome,CRL-7250,inactive
same,max response,HEK293,1.92% (inactive)
CC1=C(C(=O)O)/C(=C\CO[C@@H]2O[C@H](CO)[C@@H](O)[C@H](O)[C@H]2O)C(OC(=O)/C=C\c2ccc(O)cc2)C1 (stereo not given in full),max response,CRL-7250,3.65% (inactive)
same,outcome,HEK293,inactive
C[C@H](Nc1ncnc2nc[nH]c12)c1cc2ccc(F)cc2nc1-c1ccccn1,max response,CRL-7250,-2.06% (inactive)
same,outcome,HEK293,inactive
Cc1cccc(Oc2cnc(=O)[nH]c2)c1,outcome,CRL-7250,inactive
same,max response,HEK293,2.27% (inactive)
C=CC1(C)CC(OC(=O)/C(C)=C\COC(C)=O)C(C(=C)C(=O)O)C(O)C1C(=C)CO (stereo not given),outcome,CRL-7250,inactive
same,max response,HEK293,-0.348% (inactive)
CC1=C(/C=C/C(C)=C\C=C\C(C)=C/C(=O)O)C(C)(C)CCC1,max response,CRL-7250,-50.6% (inactive)
same,max response,HEK293,0.159% (inactive)
C=C(C(=O)OC)C1C(O)CC2(C)C(=O)CCC(O)(CO)C2C1O (stereo not given),outcome,CRL-7250,inactive
same,max response,HEK293,-2.27% (inactive)
C#CCN(Cc1cc2c(=O)[nH]c(C)nc2cc1Br)c1ccc(C(=O)NCc2cccnc2)cc1,Potency,CRL-7250,51.7 nM (active)
same,Potency,HEK293,4.6 nM (active)
C/C=C(\C)C(=O)O[C@@H]1CC2[C@@H](CC=C3C[C@@H](O[C@H]4C[C@H](OC)[C@H](O[C@H]5C[C@H](OC)[C@H](O[C@@H]6O[C@H](C)[C@@H](O[C@H]7C[C@H](OC)[C@H](O[C@@H]8O[C@H](CO)[C@@H](O)[C@H](O)[C@H]8O)[C@@H](C)O7)[C@H](OC)[C@H]6O)[C@@H](C)O5)[C@@H](C)O4)CC[C@@]32C)[C@@]2(O)CC[C@H](C(C)=O)[C@@]12C (stereo not given in full),max response,CRL-7250,3.18% (inactive)
same,max response,HEK293,-3.44% (inactive)
CC(Oc1ccc2[nH]nc(/C=C/c3cnn(CCO)c3)c2c1)c1c(Cl)cncc1Cl (stereo not given),Potency,CRL-7250,1460 nM (active)
same,Potency,HEK293,2910 nM (active)
NC(=O)C(CCC(F)(F)F)N(Cc1ccc(-c2ncon2)cc1F)S(=O)(=O)c1ccc(Cl)cc1 (stereo not given),max response,CRL-7250,-7.08% (inactive)
same,max response,HEK293,-83.5% (inactive)
COC(=O)CCSCc1ccc(-c2onc(C)c2NC(=O)OC(C)c2ccccc2Cl)cc1 (stereo not given),max response,CRL-7250,-4.23% (inactive)
same,max response,HEK293,-7.48% (inactive)
Cc1cc(C(=O)Nc2cccc(C(=O)Nc3cccc(C(F)(F)F)c3)c2)on1,max response,CRL-7250,4.99% (inactive)
same,max response,HEK293,2.99% (inactive)
C=C1C(=O)OC2CC3(C)C(CC12)C(C)=CC(O)C3OC(C)=O (stereo not given),max response,CRL-7250,-3.42% (inactive)
same,max response,HEK293,-3.84% (inactive)
CC1OC(OCC2OC(OC3CCC4(C)C(CCC5(C)C4CC=C4C6CC(C)(C)CCC6(C(=O)OC6OC(CO)C(O)C(O)C6O)CCC45C)C3(C)CO)C(O)C(O)C2O)C(O)C(O)C1O (stereo not given),max response,CRL-7250,-3.44% (inactive)
same,max response,HEK293,-5.12% (inactive)
COc1ccccc1Oc1ccc(N(Cc2cccnc2)S(=O)(=O)CC(F)(F)F)cc1,max response,CRL-7250,-7.01% (inactive)
same,max response,HEK293,4.88% (inactive)
CC(=O)c1ccc(O[C@@H]2O[C@H](CO)[C@@H](O)[C@H](O)[C@H]2O)cc1,max response,CRL-7250,-8.35% (inactive)
same,max response,HEK293,-8.37% (inactive)
COC(=O)N(C)c1c(N)nc(-c2nn(Cc3ccccc3F)c3ncccc23)nc1N,outcome,CRL-7250,inactive
same,max response,HEK293,-0.877% (inactive)
Nc1nccn2c(C3CCC(C(=O)O)CC3)nc(-c3cc4cccc(Cl)c4[nH]3)c12 (stereo not given),Potency,CRL-7250,1460 nM (active)
same,Potency,HEK293,5170 nM (active)
